LmPK inhibitor = inhibitors of Leishmania mexicana pyruvate kinase. purified LmPK, Kinase-Glo ATP luminescence, 1 h. Q27686. Potency, µM (titrated, usually from 57.5 µM), for the others: at the highest dose activity change, negative = inhibition, usual class: inhibitors. hit rate 0.37% among 290,000
Target sequence (Q27686 whole entry, looked up): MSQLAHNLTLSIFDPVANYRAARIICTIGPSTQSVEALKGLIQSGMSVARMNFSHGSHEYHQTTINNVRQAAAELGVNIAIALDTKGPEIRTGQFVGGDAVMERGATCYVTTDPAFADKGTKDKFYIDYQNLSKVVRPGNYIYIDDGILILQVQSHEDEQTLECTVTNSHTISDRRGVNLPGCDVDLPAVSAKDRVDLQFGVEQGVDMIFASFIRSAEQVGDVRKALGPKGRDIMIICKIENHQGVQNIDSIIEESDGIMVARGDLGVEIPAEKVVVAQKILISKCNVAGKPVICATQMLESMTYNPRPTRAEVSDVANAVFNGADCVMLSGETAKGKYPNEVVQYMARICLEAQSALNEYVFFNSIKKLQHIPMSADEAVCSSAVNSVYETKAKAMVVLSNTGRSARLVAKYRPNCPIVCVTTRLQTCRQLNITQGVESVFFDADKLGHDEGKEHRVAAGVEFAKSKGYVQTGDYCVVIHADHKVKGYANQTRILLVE
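Pyruvate kinase activity monitored as ATP production (luciferase luminescence). Conditions: 0.1 nM enzyme, 0.5 mM PEP, 0.1 mM ADP, 1 h, RT; normalized against uninhibited and no-enzyme wells.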
Sm TGR inh = S. mansoni TGR enzyme inhibition | Q962Y6 | purified TGR, DTNB reduction, TNB absorbance 405 nm | Potency, µM (highest dose often 114 µM), for the others: at the highest dose activity change, negative = inhibition, hits mostly inhibitors | hit rate 3% among 360,000 | AID 485364; also: nearly all actives have a fitted effect of over 60% in size
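Kinetic colorimetric format: TGR-catalysed, NADPH-driven DTNB reduction monitored via TNB absorbance. Enzyme dispensed at 20 nM; compound exposure 15 min at room temperature before reaction start.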
RE007 growth inh = less growth of the S. pombe RE007 Vpr strain. S. pombe RE007 Vpr strain, BacTiter-Glo ATP luminescence, 24 h. Potency, µM (titrated, usually from 92.2 µM), inactives show top-dose activity change, negative = less growth, hits mostly inhibitors. hit rate 0.21% among 360,000. AID 651644; active = well fitted falling curve with a large enough effect; inconclusive = small, poorly fitted or top-dose-only effect; inactive = no such curve, though single readings can be large or run the other way; also: nearly all actives have a fitted effect of over 50% in size
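Fission yeast RE007 carrying one integrated HIV-1 vpr copy, seeded at OD 0.01 in PMG+AL medium with 23 nL pinned compound. Grown 24 h at 30 degrees; viability read by BacTiter-Glo luminescence after 5 min.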
FBPA Giardia inh = inhibitors of Giardia lamblia fructose-1,6-bisphosphate aldolase; A8B2U2; Potency, µM (titrated, usually from 59.6 µM), inactives show top-dose activity, negative = inhibition, hits mostly inhibitors; purified Giardia FBPA; hit rate 0.71% among 290,000; also: nearly all actives have a fitted effect of over 55% in size
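Giardia FBPA (40 nM reagent) was preincubated 10 min at RT with compound (up to 57.5 uM final), then substrate plus GAPDH/TPI/NAD/arsenate coupling system with diaphorase/resazurin was added; resorufin fluorescence (525/598 nm) was read after 20 min.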
TbPYK inhibitor = blocks Trypanosoma brucei pyruvate kinase. TbPYK enzyme, Kinase-Glo Plus ATP luminescence, 45 min. hit rate 0.12% among 410,000. Potency, µM (top dose mostly 76.8 µM), without a hit: at the highest dose activity, negative = inhibition, hits mostly inhibitors. AID 624173; also: nearly all actives have a fitted effect of over 50% in size
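Activity of T. brucei pyruvate kinase was followed by Kinase-Glo Plus luminescence after the enzyme reacted 45 min at room temperature with 130 uM ADP (final) and substrate. Test compounds were added before ADP at multiple concentrations.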
* hit, by the source's call; ? = inconclusive; . = not tested or not shown; [ ] = dose if it differs, or a comment. Only some compounds are listed: those with a hit (about 3.3% of all), similar ones and a draw of the others. Unless noted, calls follow the shape of the dose curve; as a rule, active = well fitted curve in the direction sought with a large enough effect; inconclusive = small, poorly fitted or top-dose-only effect, or another doubt; inactive = no such curve, though single readings can be large; an effect the other way counts as inactive or inconclusive. % is scaled to controls: 0 for no effect and ±100 for the full control effect; potency is read from the fitted curve at half-maximal effect.

SMILES	LmPK inhibitor	Sm TGR inh	RE007 growth inh	FBPA Giardia inh	TbPYK inhibitor
O=C(CCS(=O)(=O)c1ccccc1Cl)NCc1ccc(F)cc1	7%	32µM*	-13%	8%	-12%
COc1ccccc1NC(=O)C1=C(C)Nc2ncnn2C1c1ccc[nH]1 (stereo unspecified)	.	40µM*	.	.	-13%
CC(=O)c1cccc(NC2c3ccccc3C(=O)N2Cc2ccco2)c1 (stereo unspecified)	4%	?	3%	4%	-1%
COC(=O)C1=C(C(=O)OC)C2C(C)=CC(C)=CN2C(C(=O)OC)=C1C(=O)OC (stereo unspecified)	0%	40µM*	-7%	-28%	0%
O=C(NCCc1ccc(O)cc1)c1ccc(Cl)cc1	2%	8%	0%	-2%	-7%
CN1CCN(c2ccc(NC(=S)NC(=O)/C=C/c3ccco3)cc2)CC1	2%	50µM*	?	-22%	-2%
COc1ccc(C(=O)NC(=S)N2CCC(C)CC2)cc1Br	-4%	7%	11%	.	2%
CC(C)(C)n1nnnc1C(c1cccnc1)N1CCN(c2ccccc2F)CC1 (stereo unspecified)	0%	-24%	-4%	3%	-8%
COc1ccc(N2C(=O)NC(=O)/C(=C/c3ccc4c(c3)Cc3ccccc3-4)C2=O)cc1	-4%	?	.	-13%	.
Cc1ccc(C(=O)O/N=C(/c2nonc2N)N(C)C)cc1	-4%	17%	-1%	0%	-1%
COCCCNC(=O)c1ccc2c3c(onc13)-c1ccccc1C2=O	-6%	0%	-26%	0.89µM*	4%
S=c1[nH]nc(CCc2ccccc2)n1-c1ccc(Cl)cc1	?	-4%	9%	7%	?
C=C(C)c1cccc(C(C)(C)NC(=O)N2CCC(C(N)=O)CC2)c1	1%	65%	7%	5%	-2%
CC1C/C(=C/c2ccccn2)C(=O)/C(=C/c2ccccn2)C1 (stereo unspecified)	0%	16µM*	63µM*	-19%	3%
CCOC(=O)C#CC(CCc1ccccc1)OS(N)(=O)=O (stereo unspecified)	1%	11µM*	4%	1%	-10%
O=C(NC(=S)N1CCCc2ccccc21)c1ccco1	5%	28µM*	13%	1%	1%
N#Cc1ccc(C(=O)CN2CCN(c3ccccc3)CC2)cc1	-5%	7.1µM*	-18%	.	-10%
Cc1cc(CN2CCC(n3nccc3NC(=O)c3ccccc3Cl)CC2)cc(C)c1O	2%	45µM*	-1%	.	-2%
N#Cc1nc(N2CCOCC2)nc(N2CCOCC2)n1	3%	-24%	3%	9%	-1%
O=C(c1ccccc1)N1CCN(C(=O)c2nn3c(C(F)(F)F)cc(-c4ccco4)nc3c2Br)CC1	2%	40µM*	5%	0%	3%
COn1c2c(c3c4nonc4ccc31)CCCC2	6%	28µM*	-16%	?	5%
COc1ccc(C(C)=O)cc1COC(=O)c1ccc(S(=O)(=O)N2CCOCC2)cc1	-1%	18µM*	-17%	-1%	3%
COc1ccc(C2CC(=O)N3CN(C4CCCCC4)CSC3=C2C#N)cc1 (stereo unspecified)	.	7.9µM*	.	.	22µM*
COC(=O)c1c(C)oc(C)c1S(=O)(=O)NC(C)(C)C	0%	25µM*	4%	5%	-5%
C[C@]12CC[C@H]3[C@@H](CCC4C[C@H](O)CC[C@@]43C)[C@@H]1CC[C@@H]2O (stereo partly specified)	.	.	.	-3%	.
N#Cc1ccc(C(S(=O)(=O)Cc2ccccc2)S(=O)(=O)Cc2ccccc2)cc1	.	.	-3%	.	-1%
CCN(CC(=O)Nc1ccc2c(c1)OCCO2)CC(=O)Nc1ccc2c(c1)OCO2	16%	-11%	-5%	-8%	0%
CCSc1ccc(-c2ccc(C)cc2)nn1	-6%	-2%	7%	-14%	-4%
CC1(C)CCN2CCC(C)(C)c3c(O)ccc1c32	?	2.8µM*	2%	?	-13%
Cc1ccc(-c2nc(N=Nc3ccc(O)cc3)n[nH]2)cc1	-2%	1%	2%	-10%	7%
